According to PubChem BioAssay (NCATS):
Records with an inconclusive call do not appear. The source made the active and inactive calls. The call rests on the fitted dose curve; in most records, active means well fitted inhibition curve with a large enough effect; inconclusive means small, poorly fitted or top-dose-only effect; inactive means flat fitted curve, though single readings scatter.

Legend:
[1] = target: Glutathione peroxidase 1 (Homo sapiens) (UniProt P07203); assay: Primary qHTS Assay for Inhibitors of Recombinant Selenoprotein Glutathione Peroxidase 1 (GPX1) (AID 1845191); further: nearly all actives have a fitted effect of over 65% in size
How it was run: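 GPX1 10 nM, GR 100 nM, GSH 1 mM, NADPH 0.5 mM, CHP 0.5 mM (final). 30-min cpd preincubation, RT. Ex340/Em450 read t=0, t=15 min.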

[2] = target: Phospholipid hydroperoxide glutathione peroxidase GPX4 (Homo sapiens) (UniProt P36969); assay: Primary qHTS Assay for Inhibitors of Recombinant Selenoprotein Glutathione Peroxidase 4 (GPX4) (AID 1845192); further: series mostly up to about 50 µM; nearly all actives have a fitted effect of over 65% in size
How it was run: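 qHTS, GR-coupled: GPX4 200 nM + cpd 30 min RT → GSH 1 mM, NADPH 0.5 mM, GR 100 nM → CHP 0.5 mM start; fluor 340/450 at t0 and t15 min; no-enzyme wells as control.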

[3] = target: Luciferin 4-monooxygenase (Photinus pyralis) (UniProt P08659); assay: Primary firefly luciferase (FLuc) qHTS assay for identification of artifact compounds. (AID 1845220); further: nearly all actives have a fitted effect of over 60% in size
How it was run: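 Reaction readout was CCD-imaged luminescence, taken 5 min after adding 10 nM purified firefly enzyme to compound-treated wells holding 10 uM luciferin and ATP in pH 7.6 buffer.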

Measured: Potency

Chain of Glutathione peroxidase 1 (Homo sapiens) (P07203 whole entry, looked up): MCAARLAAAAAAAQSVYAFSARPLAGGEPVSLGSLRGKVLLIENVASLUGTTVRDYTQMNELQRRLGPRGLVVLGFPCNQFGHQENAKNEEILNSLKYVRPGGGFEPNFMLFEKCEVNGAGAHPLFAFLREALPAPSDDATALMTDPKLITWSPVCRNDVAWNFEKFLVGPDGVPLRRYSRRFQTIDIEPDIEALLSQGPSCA
Chain of Phospholipid hydroperoxide glutathione peroxidase GPX4 (Homo sapiens) (P36969 whole entry, looked up): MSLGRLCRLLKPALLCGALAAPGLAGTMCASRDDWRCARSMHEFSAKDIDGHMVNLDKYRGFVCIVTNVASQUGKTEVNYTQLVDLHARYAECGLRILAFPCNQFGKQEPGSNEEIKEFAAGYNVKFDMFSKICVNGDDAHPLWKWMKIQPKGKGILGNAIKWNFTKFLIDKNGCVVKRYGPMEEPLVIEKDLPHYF

OC[C@H]1O[C@@H](Oc2cc(O)cc(/C=C/c3ccc(O)cc3)c2)[C@H](O)[C@@H](O)[C@@H]1O
inactive: all assays above

CC(=O)OC(CSC1CCC(=O)OC(C)CCC(=O)C1)C(=O)O (configuration not stated)
inactive: all assays above

C/C=C/C1=CC2=C(CO1)C(=O)[C@](C)(O)[C@H](OC(=O)c1c(O)cc(OC)c(O)c1C)C2
inactive: all assays above

COc1ccc(C[C@H](N)C(=O)N[C@H]2[C@@H](O)[C@H](n3cnc4c(N(C)C)ncnc43)O[C@@H]2CO)cc1
inactive: all assays above
